Our source for the fluorescence slope change, period change and survival values is PubChem BioAssay.

Values without a mark were called inactive. Results filed as inconclusive are left out. Active and inactive are the calls of the source. Unless noted, the rule behind the calls is not given here.

In the first test the target is ATP-dependent translocase ABCB1 (Homo sapiens) (UniProt P08183). Kind of test: MDR1 (ABCB1) efflux transporter inhibition, cell-based (AID 377; in the data active = fluorescence slope change above about 50%). The conditions noted are these: MDR1-expressing cells, fluorescent substrate accumulation slope; active compounds read high; concentration not given here.
ATP-dependent translocase ABCB1 (Homo sapiens), sequence (P08183 whole entry, looked up): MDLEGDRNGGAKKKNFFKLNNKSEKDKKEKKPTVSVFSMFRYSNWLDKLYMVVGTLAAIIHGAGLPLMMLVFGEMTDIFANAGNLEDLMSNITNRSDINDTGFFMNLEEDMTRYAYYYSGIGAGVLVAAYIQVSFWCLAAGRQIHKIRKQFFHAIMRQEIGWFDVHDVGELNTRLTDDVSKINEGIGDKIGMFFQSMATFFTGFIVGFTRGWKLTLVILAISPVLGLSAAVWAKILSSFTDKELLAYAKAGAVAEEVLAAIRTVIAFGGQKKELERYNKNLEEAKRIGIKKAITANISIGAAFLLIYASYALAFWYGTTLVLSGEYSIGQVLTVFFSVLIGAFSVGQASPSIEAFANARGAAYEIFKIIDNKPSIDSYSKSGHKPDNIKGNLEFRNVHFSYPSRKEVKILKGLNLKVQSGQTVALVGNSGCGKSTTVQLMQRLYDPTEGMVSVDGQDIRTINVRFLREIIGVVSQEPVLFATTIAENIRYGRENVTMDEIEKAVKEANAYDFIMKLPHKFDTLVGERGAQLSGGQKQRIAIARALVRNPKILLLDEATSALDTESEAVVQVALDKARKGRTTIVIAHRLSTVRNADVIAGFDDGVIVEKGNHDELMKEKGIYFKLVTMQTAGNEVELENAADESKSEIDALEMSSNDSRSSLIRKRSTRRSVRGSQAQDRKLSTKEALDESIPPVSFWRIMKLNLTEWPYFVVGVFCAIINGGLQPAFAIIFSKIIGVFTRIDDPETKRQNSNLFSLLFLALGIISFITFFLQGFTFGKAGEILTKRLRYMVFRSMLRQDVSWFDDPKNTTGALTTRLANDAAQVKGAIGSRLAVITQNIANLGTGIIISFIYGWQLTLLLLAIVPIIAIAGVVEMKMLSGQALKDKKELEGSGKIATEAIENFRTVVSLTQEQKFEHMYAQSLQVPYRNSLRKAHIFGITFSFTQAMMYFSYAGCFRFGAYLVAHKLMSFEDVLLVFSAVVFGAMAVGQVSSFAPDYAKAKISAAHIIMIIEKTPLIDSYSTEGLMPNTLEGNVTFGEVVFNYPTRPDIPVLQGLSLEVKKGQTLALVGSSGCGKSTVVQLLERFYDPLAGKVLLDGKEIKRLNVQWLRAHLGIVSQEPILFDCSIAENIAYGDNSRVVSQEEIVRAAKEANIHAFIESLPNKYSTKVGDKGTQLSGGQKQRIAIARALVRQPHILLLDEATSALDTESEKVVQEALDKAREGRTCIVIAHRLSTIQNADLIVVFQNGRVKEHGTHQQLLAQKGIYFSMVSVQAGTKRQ
Consider `COC(=O)[C@H]1[C@H]2C[C@@H]3c4[nH]c5cc(OC)ccc5c4CCN3C[C@H]2C[C@@H](OC(=O)/C=C/c2cc(OC)c(OC)c(OC)c2)[C@@H]1OC`, for which the fluorescence slope change is 61% (active).

For the molecule `COc1cc(=O)n(C)c2c(OCC(O)C(C)(C)O)cccc12` (stereo unspecified), the fluorescence slope change is -8.1%.

As for `CC[C@@]1([C@@H]2O[C@@H]([C@H]3O[C@@](O)(CO)[C@H](C)C[C@@H]3C)C[C@@H]2C)CC[C@H]([C@]2(C)CC[C@]3(C[C@H](O)[C@@H](C)[C@@H]([C@@H](C)[C@@H](OC)C(C)C(=O)O)O3)O2)O1` (stereo partly specified), the fluorescence slope change was 168% (active).

For `O[C@@H]1[C@@H](O)C=C2CCN3Cc4cc5c(cc4[C@H]1C23)OCO5` (stereo partly specified), the fluorescence slope change is 10.1%.

System in a further test: not listed separately
Kind of test: circadian clock period modulators, cell-based, LOPAC library, luminescence reporter (AID 2774).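 Note: values are relative to mean of DMSO wells on each plate.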 The conditions noted are these: circadian reporter cells, at 7 µM, actives lie on both sides.
For the molecule `N#C/C(=C\c1ccc(O)c(O)c1)C(=O)c1ccc(O)c(O)c1`, the period change was -0.055 h.

Turning to `N=C(N)SCCc1cccc(CCSC(=N)N)c1`, the period change was 0.115 h.

For the molecule `Oc1ccc(Cn2cc[nH]c2=S)cc1`, the period change was 0.16 h.

`CNc1ncnc2c1ncn2[C@H]1C[C@H](OP(=O)(O)O)[C@@H](COP(=O)(O)O)O1`: the period change is -0.03 h.

In the case of `Cc1nc(N=Nc2cc(S(=O)(=O)O)c3cc([N+](=O)[O-])cc(S(=O)(=O)O)c3c2)c(COP(=O)(O)O)c(C=O)c1O`, the period change was -0.275 h.

Regarding `NC(=S)c1ccc[n+]([C@@H]2O[C@@H](COP(=O)([O-])OP(=O)(O)OC[C@H]3O[C@@H](n4cnc5c(N)ncnc54)C(OP(=O)(O)O)[C@H]3O)C(O)C2O)c1` (stereo partly specified), the period change was 0.055 h.

For the molecule `Cc1ccc2c(c1)C(N1CCN(C)CC1)=Nc1cccnc1N2`, the period change is 0.2 h.

With `NC(N)=N[C@@H](CCC(=O)O)C(=O)O`, the period change is 0.01 h.

In the case of `COc1cc(=O)n(C)c2c(OCC(O)C(C)(C)O)cccc12` (stereo unspecified), the period change is -0.165 h.

Take `N=S(=O)(O)Cc1noc2ccccc12`: the period change is 0.1 h.

On to `O=C(O)CCC/C=C\C[C@@H]1[C@@H](/C=C/[C@H](O)C2Cc3ccccc3C2)[C@@H](F)C[C@@H]1O`, for which the period change was -0.195 h.

As for `N=C(N)c1ccc(OCCCCCOc2ccc(C(=N)N)cc2)cc1` (tested in a mixture with another compound), the period change is 0.16 h.

With `NCCC1CCCC(CCN)N1` (stereo unspecified), the period change is 0.21 h.

On to `Nc1ccn([C@@H]2O[C@H](CO)[C@@H](O)[C@@H]2O)c(=O)n1`, for which the period change was -0.07 h.

In the case of `CCCCCC(O)c1cccc(OCc2ccc3ccccc3n2)c1` (stereo unspecified), the period change is 0.015 h.

In the case of `N=c1c[n+](N2CCOCC2)[n-]o1`, the period change was 0.03 h.

As for `N=c1ccn2c(n1)OC1[C@@H](O)[C@@H](CO)O[C@H]12` (stereo partly specified), the period change is -0.115 h.

Turning to `CCOC(=O)C12CC1/C(=N/O)c1ccccc1O2` (stereo unspecified), the period change is -0.125 h.

As for `O=C(O)CCC(=O)N1CCCC1C(=O)O` (stereo unspecified), the period change was -0.225 h.

Consider `N.N.N.N.N.N.N.N.N.N.N.N.N.N.O.O.[Cl-].[Cl-].[Cl-].[Cl-].[Cl-].[Cl-].[Ru+4].[Ru+5].[Ru+5]`, for which the period change was 0.18 h.

`O=C1O/C(=C/Br)CCC1c1cccc2ccccc12` (stereo unspecified): the period change was -0.24 h.

On to `CN(C)C(=O)/N=N/C(=O)N(C)C`, for which the period change was 0.015 h.

For the molecule `N#C/C(=C\c1ccc(O)c(O)c1)C(=O)NCCCNC(=O)/C(C#N)=C/c1ccc(O)c(O)c1`, the period change was -0.285 h.

`COc1c2c(nc3ccccc13)OC(C(C)(O)CO)C2` (stereo unspecified): the period change was 0.065 h.

With `CC[C@@H]1Cc2cc(O)ccc2C2=C1c1ccc(O)cc1C[C@H]2CC`, the period change was -0.02 h.

Consider `CCSC(N)=Nc1ccc(C(F)(F)F)cc1`, for which the period change is 0.125 h.

As for `Nc1nc(SCc2ccc([N+](=O)[O-])cc2)c2ncn([C@@H]3O[C@H](CO)[C@H](O)C3O)c2n1` (stereo partly specified), the period change was -0.105 h.

`NCCC(=O)NCCc1cnc[nH]1`: the period change was 0.085 h.

Consider `CC(=O)O[C@H]1CC2(C)[C@@H](C[C@@H](O)[C@H]3[C@@]4(C)CC[C@@H](O)[C@@H](C)[C@@H]4CC[C@@]32C)C1=C(CCC=C(C)C)C(=O)O` (stereo partly specified), for which the period change is -0.06 h.

Take `NC(N)=[N+]1CCc2ccccc2C1`: the period change was -0.15 h.

System in the next test: not listed separately
Kind of test: hESC survival regulators, cell-based (AID 493140).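 Note: cells exposed to compounds for four days before counting.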 The conditions noted are these: human embryonic stem cell survival screen; active compounds read high.
As to `COC(=O)[C@H]1[C@H]2C[C@@H]3c4[nH]c5cc(OC)ccc5c4CCN3C[C@H]2C[C@@H](OC(=O)/C=C/c2cc(OC)c(OC)c(OC)c2)[C@@H]1OC`, the survival was 9.58.

Turning to `COc1cc(=O)n(C)c2c(OCC(O)C(C)(C)O)cccc12` (stereo unspecified), the survival is 2.75.

For `CCCCCC(O)c1cccc(OCc2ccc3ccccc3n2)c1` (stereo unspecified), the survival was 78.8.

Turning to `CC[C@@]1([C@@H]2O[C@@H]([C@H]3O[C@@](O)(CO)[C@H](C)C[C@@H]3C)C[C@@H]2C)CC[C@H]([C@]2(C)CC[C@]3(C[C@H](O)[C@@H](C)[C@@H]([C@@H](C)[C@@H](OC)C(C)C(=O)O)O3)O2)O1` (stereo partly specified), the survival was 0.417.

Turning to `COc1c2c(nc3ccccc13)OC(C(C)(O)CO)C2` (stereo unspecified), the survival was 14.3.

Turning to `NCCC(=O)NCCc1cnc[nH]1`, the survival was 7.75.

Regarding `O[C@@H]1[C@@H](O)C=C2CCN3Cc4cc5c(cc4[C@H]1C23)OCO5` (stereo partly specified), the survival was 0.583.
